Data on nine compounds can be found in PubChem BioAssay (NCI).

Structures are written as SMILES. Compounds without any hit were thinned out: in the full panel of roughly 83,000, 20% have a hit.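 How to read the values: 0–100, growth inhibition (40 = 60% inhibited); 0, no net growth; -100 to 0, cell death (-40 = 40% of starting cells died; -100 = all dead).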 Values without a mark were called inactive. The source made the active and inactive calls. How the source made its calls: active means growth percent below 10; inactive means the rest.

Some test systems named below: SR leukemia; RPMI-8226 leukemia; OVCAR-8 ovarian; OVCAR-5 ovarian; OVCAR-4 ovarian; SK-OV-3 ovarian; IGROV1 ovarian; OVCAR-3 ovarian; HS 578T breast; NCI/ADR-RES ovarian; T-47D breast; BT-549 breast; MDA-MB-435 melanoma; SW-620 colon; MCF7 breast; HCT-116 colon; HCC-2998 colon; KM12 colon.
Holding throughout (assay): NCI-60 one-dose screen, 48 h (100 = growth as untreated, 0 = no growth, -100 = all killed)
What all share (settings): 10 µM unless noted

In the case of `C=CCNC(=S)NNc1ccc([N+](=O)[O-])cn1`, the growth is 98.3% in the experiment on SR leukemia; 101% in the experiment on RPMI-8226 leukemia; 111% in the experiment on OVCAR-8 ovarian; 95.6% in the experiment on OVCAR-5 ovarian; -92.2% (active) in the experiment with OVCAR-4 ovarian; 104% with SK-OV-3 ovarian. The growth in the experiment on IGROV1 ovarian was 102%; with OVCAR-3 ovarian, 98.7%; with HS 578T breast it was 105%; in the experiment on NCI/ADR-RES ovarian, 95.9%; in the experiment with T-47D breast, 113%; with BT-549 breast it was 100%. The growth with MDA-MB-435 melanoma is 95.7%; in the experiment with SW-620 colon it was 92%; with MCF7 breast it was 88.4%; in the experiment with HCT-116 colon, 97.6%; with HCC-2998 colon it was 96.3%; with KM12 colon it was 99.4%.
On to `Cn1cnc2nc[nH]c2c1=S`, for which the growth was 89.6% in the experiment with SR leukemia; 101% in the experiment with RPMI-8226 leukemia; 105% in the experiment with OVCAR-8 ovarian; 94.8% in the experiment with OVCAR-5 ovarian; 108% with OVCAR-4 ovarian; 105% in the experiment on SK-OV-3 ovarian. Further, the growth in the experiment on IGROV1 ovarian was 113%; with OVCAR-3 ovarian, 115%; in the experiment on HS 578T breast, 102%; in the experiment with NCI/ADR-RES ovarian it was 101%; with T-47D breast it was 96%; with BT-549 breast, 98.6%. In addition, the growth in the experiment with MDA-MB-435 melanoma was 109%; with SW-620 colon, 99.8%; in the experiment on MCF7 breast, 94.2%; in the experiment on HCT-116 colon it was 106%; in the experiment with HCC-2998 colon, 102%; with KM12 colon it was 105%.
For `COc1ccc(C2=C/C(=C\c3ccc(Cl)cc3)C(=O)NN2C(=S)NN)cc1`, the growth is 93% in the experiment with SR leukemia; 86.5% in the experiment on RPMI-8226 leukemia; 94.2% with OVCAR-8 ovarian; 112% in the experiment with OVCAR-5 ovarian; 90% in the experiment with OVCAR-4 ovarian; 89.5% in the experiment on SK-OV-3 ovarian. Further, the growth was 107% in the experiment with IGROV1 ovarian; 111% in the experiment on OVCAR-3 ovarian; 96.6% in the experiment with HS 578T breast; 94.5% in the experiment on NCI/ADR-RES ovarian; 76.6% in the experiment on T-47D breast; 101% in the experiment on BT-549 breast. For the same compound, the growth was 109% in the experiment with MDA-MB-435 melanoma; 99.4% in the experiment with SW-620 colon; 75.3% in the experiment on MCF7 breast; 94.9% in the experiment with HCT-116 colon; 109% in the experiment with HCC-2998 colon; 100% in the experiment with KM12 colon.
With `CCCC(=O)Nc1ccccc1C(=O)O`, the growth in the experiment on SR leukemia was 93.1%; in the experiment with RPMI-8226 leukemia, 109%; in the experiment with OVCAR-8 ovarian, 91.1%; with OVCAR-5 ovarian, 99.5%; with OVCAR-4 ovarian, 101%; with SK-OV-3 ovarian, 104%. Moreover, the growth was 110% in the experiment with IGROV1 ovarian; 94.7% with OVCAR-3 ovarian; 102% in the experiment with HS 578T breast; 96.3% with NCI/ADR-RES ovarian; 117% in the experiment with T-47D breast; 113% in the experiment with BT-549 breast. Moreover, the growth was 101% in the experiment with MDA-MB-435 melanoma; 105% in the experiment with SW-620 colon; 90.7% in the experiment on MCF7 breast; 103% in the experiment with HCT-116 colon; 97.9% with HCC-2998 colon; 90.5% in the experiment with KM12 colon.
Take `O=C1CCNC1`: the growth in the experiment with SR leukemia was 106%; with RPMI-8226 leukemia, 102%; in the experiment on OVCAR-8 ovarian, 100%; with OVCAR-5 ovarian, 105%; in the experiment on OVCAR-4 ovarian, 97.8%; with SK-OV-3 ovarian, 107%. Further, the growth was 118% in the experiment with IGROV1 ovarian; 109% in the experiment on OVCAR-3 ovarian; 114% in the experiment on HS 578T breast; 110% in the experiment with NCI/ADR-RES ovarian; 107% in the experiment with T-47D breast; 105% in the experiment on BT-549 breast. Further, the growth was 104% in the experiment with MDA-MB-435 melanoma; 103% in the experiment on SW-620 colon; 103% in the experiment on MCF7 breast; 105% in the experiment with HCT-116 colon; 118% in the experiment on HCC-2998 colon; 111% in the experiment with KM12 colon.
As for `Cc1cc2c(-c3nc4ccccc4n3C)c(O)c(O)cc2c(O)c1-c1c(C)cc2c(-c3nc4ccccc4n3C)c(O)c(O)cc2c1O`, the growth in the experiment on SR leukemia is 56.4%; in the experiment on RPMI-8226 leukemia, 24.4%; in the experiment with OVCAR-8 ovarian it was 32.1%; with OVCAR-5 ovarian, 58.1%; with OVCAR-4 ovarian, 70.1%; with SK-OV-3 ovarian, 83.2%. Besides, the growth is 89.7% in the experiment with IGROV1 ovarian; 71.3% with OVCAR-3 ovarian; 28.4% in the experiment with HS 578T breast; 102% with NCI/ADR-RES ovarian; 19.3% in the experiment on T-47D breast; 20% with BT-549 breast. The growth in the experiment on MDA-MB-435 melanoma was 34.2%; in the experiment on SW-620 colon it was 54.3%; in the experiment with MCF7 breast, 19.6%; in the experiment on HCT-116 colon, 7.37% (active); in the experiment on HCC-2998 colon it was 66.5%; in the experiment on KM12 colon it was 24.7%.
As to `Cc1nn(-c2ccccc2)c(N)c1N=C1NC(=O)/C(=C/c2ccc(Cl)cc2)S1`, the growth in the experiment on SR leukemia is 34.1%; in the experiment on RPMI-8226 leukemia, 49.5%; with OVCAR-8 ovarian it was 91.6%; in the experiment on OVCAR-5 ovarian, 86.6%; in the experiment on OVCAR-4 ovarian, 75.2%; in the experiment on SK-OV-3 ovarian, 88%. For the same compound, the growth with IGROV1 ovarian was 104%; in the experiment on OVCAR-3 ovarian, 68.8%; in the experiment on HS 578T breast, 93.1%; in the experiment on NCI/ADR-RES ovarian, 92.2%; with T-47D breast, 74.4%; with BT-549 breast, 75.8%. The growth with MDA-MB-435 melanoma is 66.9%; in the experiment on SW-620 colon, 82.2%; with MCF7 breast it was 70.9%; in the experiment with HCT-116 colon it was 83.6%; in the experiment with HCC-2998 colon, 121%; with KM12 colon, 78.3%.
Consider `CCOC(=O)c1cc(-c2ccc(OC)cc2)[nH]c1NNC(=O)CCOC`, for which the growth with SR leukemia is 87.7%; in the experiment on RPMI-8226 leukemia it was 98.2%; in the experiment with OVCAR-8 ovarian, 106%; in the experiment with OVCAR-5 ovarian, 100%; in the experiment on OVCAR-4 ovarian it was 113%; in the experiment with SK-OV-3 ovarian it was 105%. For the same compound, the growth in the experiment on IGROV1 ovarian was 2.76% (active); in the experiment on OVCAR-3 ovarian it was 82.5%; in the experiment on HS 578T breast, 104%; in the experiment with NCI/ADR-RES ovarian, 125%; with T-47D breast, 95.2%; in the experiment on BT-549 breast, 91.9%. In addition, the growth is 96.9% in the experiment with MDA-MB-435 melanoma; 101% with SW-620 colon; 113% in the experiment with MCF7 breast; 93.8% in the experiment with HCT-116 colon; 122% with HCC-2998 colon; 118% in the experiment with KM12 colon.
Take `COc1cc(NC(C)CCCN)c2nccc(C)c2c1OC` (configuration not stated): the growth is 69.4% in the experiment on SR leukemia; 65.7% with RPMI-8226 leukemia; 98.2% with OVCAR-8 ovarian; 91.8% in the experiment on OVCAR-5 ovarian; 29% in the experiment on OVCAR-4 ovarian; 96.1% in the experiment on SK-OV-3 ovarian. Besides, the growth in the experiment on IGROV1 ovarian is 92.8%; in the experiment with OVCAR-3 ovarian, 44.4%; in the experiment with HS 578T breast, 87.3%; with NCI/ADR-RES ovarian it was 98.2%; with T-47D breast, 66.7%; in the experiment on BT-549 breast, 98.2%. For the same compound, the growth in the experiment on MDA-MB-435 melanoma was 106%; with SW-620 colon, 83.5%; with MCF7 breast, 10.2%; in the experiment with HCT-116 colon it was 93.1%; with HCC-2998 colon, 96.7%; in the experiment with KM12 colon it was 101%.
